# Measurements as given in paper PMC4552634, “A New Set of Chemical Starting Points with Plasmodium falciparum Transmission-Blocking Potential for Antimalarial Drug Discovery” (PLoS ONE, 2015).
# Among all 13,000 compounds or so, about 3,200 (25%) showed an effect of 50% or more. Some of the results follow.
# System: P. falciparum stage V gametocytes
# Set-up: BacTiter-Glo ATP luminescence viability of purified stage V gametocytes in 384-well plates, per cent inhibition versus DMSO
# Conditions: 48 h, 5 µM; inhibitor
row,Structure (SMILES),% Inhibition
1,COC(=O)c1noc(C)c1I [TCMDC-131678],-0.6747%
2,O=C(Nc1cc(C(F)(F)F)ccc1Cl)c1ccc(Cn2cc(Br)cn2)cc1 [TCMDC-124912],-0.3608%
3,CN(C)CCOc1ccc2[nH]c(-c3cccc(OCc4ccccc4)c3)nc2c1C#N [TCMDC-133765],4.095%
4,CCOc1ccc(C(C)NC(=O)c2cc(Cl)ccc2OC)cc1OCC (stereo not drawn) [TCMDC-125016],67.36%
5,CCN(CC)CCCNC(=O)/C(=C/C=C/c1cc2cc(Cl)c(Cl)cc2[nH]1)OC [TCMDC-139008],50.29%
6,Cc1ccoc1C(=O)Nc1cccc(-c2cccc(-c3nc4ccccc4[nH]3)c2)c1 [TCMDC-136834],-43.19%
7,O=C(Nc1cccc(-c2ccc(-c3nc4ccc(F)cc4[nH]3)cc2)c1)c1cccnc1 [TCMDC-136923],8.252%
8,Br.CC[C@H]1CN2CCc3cc(OC)c(OC)cc3[C@@H]2C[C@@H]1CC1=NCCc2c1[nH]c1ccc(OCc3ccccc3)cc21 [TCMDC-137627],69.01%
9,Cc1ccccc1OCC(O)CNC1CCC(NCC(O)COc2ccccc2C)CC1 (stereo not drawn) [TCMDC-125142],150%
10,CCOc1ccc(NC(=O)c2ccc(NCCCN3CC(C)CC(C)C3)c([N+](=O)[O-])c2)cc1 (stereo not drawn) [TCMDC-125692],30.09%
11,CC1(C)N=C(N)N=C(N)N1CCc1ccccc1 [TCMDC-125516],9.542%
12,CC(C)c1ccc(CN2CCCCC(NC(=O)c3cc(-c4ccccc4F)cs3)C2)cc1 (stereo not drawn) [TCMDC-134462],-8.212%
13,COc1ccc(CN2CCC(N3CCc4cc(NC(=O)c5cc(C)on5)ccc43)C2)cc1Cl (stereo not drawn) [TCMDC-135080],-33.25%
14,CCCCc1ccc(C(=O)NC2CCN(C[C@H](O)c3ccnc4ccc(OC)cc34)CC2)cc1 [TCMDC-141040],-10.19%
15,CCN(CC)CCNc1nccc(N(C)c2ccc(NC(=O)Nc3cc(C(F)(F)F)ccc3F)cc2)n1 [TCMDC-141632],74.5%
16,CCCC1N=C(N)N=C(N)N1c1ccc(C)c(C)c1 (stereo not drawn) [TCMDC-131301],2.054%
17,O=C(NCCCCN1CCC(c2c[nH]c3ccccc23)CC1)c1sc(-c2ccc(C(F)(F)F)cc2)nc1CO [TCMDC-138780],-12.54%
18,O=C(Nc1ccc(-c2cccc(-c3nc4ccc(C(F)(F)F)cc4[nH]3)c2)cc1)c1ccc(=O)[nH]n1 [TCMDC-137032],18.19%
19,Cc1[nH]c(C)c(-c2ccc(Oc3cc(Cl)cc(Cl)c3)cc2)c(=O)c1Br [TCMDC-137392],48.81%
20,CCN(CCCN1CCCCC1)c1cc(C)nc(Nc2ccc(C)cc2Br)n1 [TCMDC-132441],94.55%
21,CC[C@H]1CN2CC[C@H]1C[C@@H]2[C@@H](OC(=O)c1ccc(Cl)cc1)c1ccnc2ccc(OC)cc12 [TCMDC-125492],-10.63%
22,CCCCCCNc1cc(C)nc2ccc(OC)cc12.Cl [TCMDC-137623],-4.593%
23,Cc1ccc2nc(N(CCCn3ccnc3)C(=O)C=Cc3cccs3)sc2c1 [TCMDC-124927],1.025%
24,Cc1cc(C(=O)Nc2ccc3c(c2)CCN3C2CCN(Cc3ccc(O)cc3)C2)no1 (stereo not drawn) [TCMDC-135078],-0.5259%

row,Structure (SMILES),% Inhibition
1,Fc1cccc(COc2ccc(Nc3ncnc4sc(C#C[C@H]5CCCN5)cc34)cc2F)c1 [TCMDC-134429],-0.575%
2,CN1CCN(CCNc2c3ccccc3nc3c2ccc2ccccc23)CC1 [TCMDC-137723],92.22%
3,Cc1cccc2[nH]c(-c3ccc(-c4cccc(NC(=O)C(C)CN5CCN(C)CC5)c4)cc3)nc12 (stereo not drawn) [TCMDC-137144],36.55%
4,Oc1ccc2ccccc2c1CNCC1CCCCC1 [TCMDC-137608],2.485%
5,CCOc1c(CCNCCCCNCCc2ccc3ccccc3c2OCC)ccc2ccccc12 [TCMDC-137759],109.7%
6,CO/C(=C/C=C/c1cc2cc(Cl)c(Cl)cc2[nH]1)C(=O)NC1CC(C)(C)N(C)C(C)(C)C1 [TCMDC-139097],81.55%
7,Cc1cc(N/N=C/c2ccccc2[N+](=O)[O-])c2cccc(C)c2n1 [TCMDC-142073],-15.7%
8,O=C(Nc1ccc(F)cc1)NC1CCN(c2ccnc3cc(Cl)ccc23)CC1 [TCMDC-133570],-24.37%
9,COc1ccc(CNCc2ccc(-c3ccc(CNCCc4ccccc4)cn3)cc2)cn1 [TCMDC-141647],26.41%
10,Nc1nc2c(c(=O)[nH]1)-c1cccc(Br)c1CC2 [TCMDC-137755],-6.306%
11,Cc1noc(C)c1-c1ccc2c(Nc3ccccc3C(C)(C)C)c(C(=O)NCc3ccc(C(F)(F)F)cc3)cnc2c1.Cl [TCMDC-136348],-20.49%
12,NCc1ccc(-c2ccccc2CN(C(=O)Nc2ccccc2)C2CCN(Cc3ccccc3)CC2)cc1 [TCMDC-140577],94.87%
13,CS(=O)(=O)CCNCc1cccc(-c2ccc3c(Nc4cc(O)c(Cl)cc4F)ccnc3c2)c1 [TCMDC-138435],-21.48%
14,COc1ccc(C2CC(c3cccs3)=NN2C(=O)CNc2ccccc2F)cc1OC (stereo not drawn) [TCMDC-123552],-9.982%
15,COc1cc2nc(N(C)C)nc(Nc3ccc(OCc4ccccc4)cc3)c2cc1OC [TCMDC-137183],59.63%
16,Cn1ccc(C(=O)Nc2ccc3c(c2)CN(Cc2ccc(N4CCCC4)o2)CCC3)n1 [TCMDC-134722],-3.632%
17,O=C(Nc1ccc(C(F)(F)F)cc1)c1cccc(S(=O)(=O)NC2CCN(CC3CCCCC3)CC2)c1 [TCMDC-133671],8.091%
18,CCN1CCC2(c3cccc(OC)c3)Cc3nc4ccccc4c(-c4ccccc4)c3CC2C1 (stereo not drawn) [TCMDC-138968],77.57%
19,CCc1ccc(N2C(N)=NC(N)=NC2(C)C)cc1 [TCMDC-137714],18.99%
20,CCN(CC)CCCC(C)Nc1ccnc2[nH]c3ccccc3c12 (stereo not drawn) [TCMDC-131826],12.54%
21,CC(=O)N(Cc1cccc(-c2cccc(CNCc3ccc4c(c3)OCO4)c2)c1)C1CCN(Cc2ccccc2)CC1 [TCMDC-140529],-13.98%
22,Cc1cc(N)c2cc(NC(=O)/C=C/c3ccccc3Cl)ccc2n1 [TCMDC-139459],113.2%
23,Cc1cccc(-n2c(=O)c3c4c(sc3n3c(SCCC(C)C)nnc23)CCCC4)c1 [TCMDC-125651],34.66%
24,CC(=O)Nc1ccc(C(=O)Nc2cccc(-c3cccc(-c4nc5ccccc5[nH]4)c3)c2)cn1 [TCMDC-136820],6.09%

row,Structure (SMILES),% Inhibition
1,CCOc1ccc(Br)cc1/C=C/C(=O)Nc1ccc2c(c1)CN(C)CCC2 [TCMDC-133944],3.1%
2,O=C(c1cccs1)N(Cc1cccc(-c2ccc(CNC3CCCC3)cc2)c1)C1CCN(Cc2ccccc2)CC1 [TCMDC-140567],107%
3,Cc1nc(NC2=NCN(CCCN3CCOCC3)CN2)nc2c(C)cccc12 [TCMDC-125086],47.98%
4,COc1ccc(CNC(=O)c2cnc3c(O)cccc3c2Nc2cccc(NC(=O)c3ccc(F)cc3)c2)cc1.O=C(O)C(F)(F)F [TCMDC-139605],78.77%
5,COc1cc2nc(NCCc3cccc(Cl)c3)nc(NCc3ccccc3)c2cc1OC [TCMDC-135266],90.56%
6,COc1cccc(CNC(=O)c2cc(CNCc3ccccc3)ccc2-c2cccc(CNCc3ccc(-c4ccccc4)cc3)c2)c1 [TCMDC-139616],14.44%
7,COc1cc([N+](=O)[O-])ccc1NC(=O)Nc1ccc(OC(F)(F)F)cc1 [TCMDC-125388],60.01%
8,CCN(CCN(C)C)Cc1ccc(-c2ccc(NS(=O)(=O)c3cccc4cccnc34)cc2)cc1 [TCMDC-136600],46.29%
9,CCN1CCN(C(=O)NC(C(=O)N(C)Cc2ccc(-c3ccc(C(F)(F)F)cc3)cc2)c2cccs2)C(=O)C1=O (stereo not drawn) [TCMDC-141576],23.66%
10,CN1CCN(CC(=O)Nc2ccc(-c3cccc(-c4nc5ccc(C(F)(F)F)cc5[nH]4)c3)cc2)CC1 [TCMDC-136981],72.32%
11,FC(F)(F)COc1ccc2ccccc2c1CCNCCCCNCCc1c(OCC(F)(F)F)ccc2ccccc12 [TCMDC-137317],103.9%
12,CN1CCN(CC(O)CNC(=O)Nc2ccc(Cl)cc2)CC1 (stereo not drawn) [TCMDC-134633],21.11%
13,Oc1ccc(CCNc2nc(NCCCOc3ccccc3-c3cccc(C(F)(F)F)c3)nc(N3CCNCC3)n2)cc1 [TCMDC-134134],10.32%
14,O=C(Nc1cccc(Cl)c1Cl)NC1CCN(Cc2cccc(O)c2)CC1 [TCMDC-136485],-12.42%
15,CCCCN(Cc1cnccc1-c1ccc(Br)cc1)c1ccc(C(O)(C(F)(F)F)C(F)(F)F)cc1 [TCMDC-135242],23.71%
16,O=C(Nc1cccc(N2CCC(NCc3cccnc3)CC2)c1)c1cccc(C(F)(F)F)c1 [TCMDC-124649],-0.3933%
17,CCN(CC)CCc1ccc2c(=O)cc(CCc3cccc(F)c3F)n(CC(=O)N(C)Cc3ccc(-c4ccc(C(F)(F)F)cc4)cc3)c2c1 [TCMDC-141559],137.8%
18,N#Cc1ccc2c(c1)CN(C1CCC(NC(=O)C3=Cc4cc(Cl)ccc4OC3)CC1)CCC2 (stereo not drawn) [TCMDC-133501],-19.21%
19,CN(C)CCNCc1ncsc1-c1ccc2c(Nc3ccc(F)cc3Cl)ccnc2c1 [TCMDC-138466],30.52%
20,COc1ccccc1C1CCN(C2CCC(NC(=O)/C=C/c3ccc(C(F)(F)F)cc3F)CC2)CC1 (stereo not drawn) [TCMDC-133486],-41.82%
21,CCOC(=O)c1ccc(NC(=O)Nc2cccc(-c3cccc(-c4nc5c(C)cccc5[nH]4)c3)c2)cc1 [TCMDC-133264],-4.791%
22,Cc1ccc(C2CCN(CCCCNC(=O)c3ccc(-c4ccc(C#N)cc4)cc3)CC2)c(O)c1 [TCMDC-138658],-70.86%
23,Cc1cc(NC(c2ccc(Cl)cc2)c2ccc3cccnc3c2O)no1 (stereo not drawn) [TCMDC-123828],23.63%
24,O=C(Nc1cccc(CN2CCCN(Cc3ccc(O)cc3)CC2)c1)c1ccc(Cl)c(Cl)c1 [TCMDC-141834],-18.14%
